# Measured values: PubChem BioAssay (NCI)
# The panel holds about 83,000 compounds, 20% with a hit somewhere; the sample as a whole holds those more often.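 Note: values are percent growth. 100 is the growth of untreated cells, values between 100 and 0 indicate rising inhibition; between -100 and 0 indicates cell death.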 Values without a mark were called inactive. The source made the active and inactive calls. Rule for the calls: active = growth percent below 10; inactive = the rest.
# Legend:
# Test in all cases: NCI-60 one-dose screen, 48 h (100 = growth as untreated, 0 = no growth, -100 = all killed)
# HCT-15 colon = conditions: 10 µM unless noted
# HT29 colon = conditions: 10 µM unless noted
# SNB-75 CNS = conditions: 10 µM unless noted
# SNB-19 CNS = conditions: 10 µM unless noted
# U251 CNS = conditions: 10 µM unless noted
# PC-3 prostate = conditions: 10 µM unless noted
# SK-MEL-5 melanoma = conditions: 10 µM unless noted
# UACC-62 melanoma = conditions: 10 µM unless noted
# LOX IMVI melanoma = conditions: 10 µM unless noted
# SK-MEL-28 melanoma = conditions: 10 µM unless noted
# SK-MEL-2 melanoma = conditions: 10 µM unless noted
# EKVX NSCLC = conditions: 10 µM unless noted
# SN12C renal = conditions: 10 µM unless noted
# UO-31 renal = conditions: 10 µM unless noted
# TK-10 renal = conditions: 10 µM unless noted
# ACHN renal = conditions: 10 µM unless noted
# HL-60(TB) leukemia = conditions: 10 µM unless noted
# CCRF-CEM leukemia = conditions: 10 µM unless noted
# CAKI-1 renal = conditions: 10 µM unless noted
# A498 renal = conditions: 10 µM
Structure (SMILES),growth (HCT-15 colon),growth (HT29 colon),growth (SNB-75 CNS),growth (SNB-19 CNS),growth (U251 CNS),growth (PC-3 prostate),growth (SK-MEL-5 melanoma),growth (UACC-62 melanoma),growth (LOX IMVI melanoma),growth (SK-MEL-28 melanoma),growth (SK-MEL-2 melanoma),growth (EKVX NSCLC),growth (SN12C renal),growth (UO-31 renal),growth (TK-10 renal),growth (ACHN renal),growth (HL-60(TB) leukemia),growth (CCRF-CEM leukemia),growth (CAKI-1 renal),growth (A498 renal)
COC(=O)[C@@H](C)C[C@H](Cc1cn(C)c2ccccc12)NC(=O)c1csc([C@@H](C[C@H](C(C)C)N(C)C(=O)[C@@H](NC(=O)[C@H]2CCCCN2C)C(C)C)OC(C)=O)n1,9.96% (active),3.4% (active),59%,35.6%,15.4%,24.3%,-38.4% (active),47.8%,19.1%,60.6%,39%,46.4%,23.5%,34.1%,28.1%,18.8%,-39.1% (active),10.8%,,
CCOP(=O)(Cc1ccc(C#N)cc1)OCC,108%,92.2%,106%,97.3%,95.6%,84.7%,104%,94.1%,98.3%,107%,92.3%,105%,97%,99.2%,93.4%,110%,,99.3%,,
O=C1NC(=O)C(=Cc2cccn2CCCCCn2c3ccccc3c(=O)c3ccccc32)C(=O)N1,92.8%,103%,101%,101%,96.8%,91%,98.6%,90.7%,95.3%,111%,107%,105%,106%,79.4%,101%,,92.2%,100%,103%,104%
COC(=O)[C@@H](C)C[C@H](Cc1ccccc1)NC(=O)c1csc([C@@H](C[C@H](C(C)C)N(C)C(=O)[C@@H](NC(=O)CN(C)C)C2CC2)OC(C)=O)n1,14.6%,-24.4% (active),37.4%,41%,12.7%,25.9%,-47.6% (active),63.8%,8.77% (active),61.3%,11.6%,46.3%,46.8%,41.6%,45.5%,,-27% (active),10.3%,63.5%,0.468% (active)
COc1ccc(C(=O)c2cc(OC)c(OC)c(OC)c2)cc1OC(C)=O,12.7%,18.8%,40.4%,28.3%,6.47% (active),14.1%,-35.1% (active),38.9%,19.7%,56.6%,47.8%,68.7%,29.5%,39.6%,74.8%,36.7%,,13.8%,,49.8%
COC(=O)[C@@H](C)C[C@H](Cc1ccc2ccccc2c1)NC(=O)c1csc([C@@H](C[C@H](C(C)C)N(C)C(=O)[C@@H](NC(=O)[C@H]2CCCCN2C)C(C)C)OC(C)=O)n1,70.3%,1.71% (active),42.8%,51.8%,22.1%,47.3%,-21% (active),49.3%,28.3%,68.6%,57.8%,46.1%,33.5%,23.1%,28%,,9.43% (active),24.2%,,21.7%
O=C1OCCC1Br (centres undefined),98.7%,97.3%,89.9%,104%,92.2%,99.5%,103%,103%,97.4%,99.5%,96.5%,,103%,96.4%,104%,102%,,,95%,101%
Clc1cccc(Cl)c1Cl,101%,82.8%,93.8%,118%,98.4%,103%,105%,99.8%,101%,109%,74.5%,95.7%,120%,85.3%,86.8%,,,96.4%,,107%
COC(=O)[C@@H](C)C[C@H](Cc1ccccc1)NC(=O)c1csc([C@@H](C[C@H](C(C)C)N(C)C(=O)[C@@H](NC(=O)[C@H]2CCCCN2C)C2CCCCC2)OC(C)=O)n1,10.8%,-0.416% (active),5.81% (active),64.5%,-19.4% (active),5.7% (active),-56.2% (active),36.3%,12.5%,38%,11.2%,25%,12.6%,31.7%,,11.4%,-51.9% (active),0.645% (active),14.5%,-10.2% (active)
CC[C@H](C)[C@H](NC(=O)N[C@@H](C)c1ccccc1)C(=O)N(C)[C@H](C[C@@H](OC(C)=O)c1nc(C(=O)N[C@@H](Cc2ccccc2)C[C@H](C)C(=O)OC)cs1)C(C)C,12.3%,-24.4% (active),-0.0971% (active),56.7%,13.1%,22.6%,-33.7% (active),11.4%,18%,44.6%,-14.9% (active),36.7%,39.9%,28.5%,,21.5%,,10.7%,,-4.53% (active)
C#Cc1ccc2c(c1)C(c1ccccc1)=NCC(=O)N2C,26.4%,13.1%,53.9%,46.6%,36.9%,54.4%,34.7%,31%,44.4%,59.1%,25.5%,50.2%,,67.8%,66.1%,52%,1.49% (active),48.9%,51.3%,26.7%
CCCCCCCCC(CO)NCCc1ccccc1 (centres undefined),102%,73.6%,108%,102%,93.3%,73.5%,101%,98.5%,103%,108%,96.3%,119%,99.4%,88.1%,98.8%,,70.1%,62%,,95.2%
CC[C@@H]1[C@@H](C)O[C@@](O)([C@@H](C)[C@H](O)[C@H](C)[C@H]2OC(=O)/C=C/C=C/[C@H](C)[C@@H]([C@@H](C)[C@@H](O)[C@H](C)[C@@]3(O)C[C@@H](O[C@H]4C[C@@H](O)[C@H](O)C(C)O4)[C@H](CC)[C@@H](C)O3)OC(=O)/C=C/C=C/[C@@H]2C)C[C@H]1O[C@@H]1C[C@@H](O)[C@H](O)C(C)O1 (some centres undefined),-84.4% (active),-84% (active),-97.6% (active),-81.6% (active),-92.8% (active),-88.4% (active),-96.2% (active),-73.3% (active),-94% (active),-92.1% (active),-92% (active),-88.6% (active),-75.1% (active),-97% (active),,-96.8% (active),-73.3% (active),-61.5% (active),-98.4% (active),-97.5% (active)
CN(C)C(=O)Oc1ccccc1-c1ccccc1,103%,101%,107%,104%,101%,91.9%,102%,104%,97%,116%,102%,101%,102%,86.3%,109%,,99.7%,96.9%,,115%
CCCCNC(c1ccc(Cl)cc1)C(O)c1ccc(Cl)cc1 (centres undefined),32.7%,4.8% (active),61.9%,54.6%,6.63% (active),42.2%,32.7%,19.2%,-75.6% (active),45.6%,62.5%,53.9%,,36.9%,56.8%,35.2%,19.6%,29.7%,30.3%,57.8%
C=COC(=O)CCN1CC1,109%,110%,101%,96.3%,101%,97.5%,105%,97.9%,100%,113%,115%,103%,102%,90.6%,110%,,,105%,,77.4%
